BRCA1 expr act: BRCA1 expression activation. MCF7-BRCA1-FFLuc reporter, luminescence, 48 h; response scale: scaled: vehicle 0%, 10 µM genistein 100%. Potency, µM (top dose mostly 46.1 µM), most hits filed as activators. 380,000 compounds, 1.1% hits. AID 624202; further: nearly all actives have a fitted effect of over 80% in size
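Luminescence from a BRCA1-driven firefly luciferase in MCF7 cells was the read-out, taken 15 min after substrate addition following 48 h compound exposure at 37 °C. Data were normalized to a 10 microM genistein control and DMSO vehicle.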
NPSR antagonist: blocks cAMP signaling of the human neuropeptide S receptor; CHO-NPSR cells, cAMP TR-FRET, antagonist mode; 220,000 compounds, 1% hits; Potency, µM (top dose mostly 38.3 µM), actives largely listed as inhibitors; further: nearly all actives have a fitted effect of over 50% in size
Target sequence (Q6W5P4 whole entry, looked up): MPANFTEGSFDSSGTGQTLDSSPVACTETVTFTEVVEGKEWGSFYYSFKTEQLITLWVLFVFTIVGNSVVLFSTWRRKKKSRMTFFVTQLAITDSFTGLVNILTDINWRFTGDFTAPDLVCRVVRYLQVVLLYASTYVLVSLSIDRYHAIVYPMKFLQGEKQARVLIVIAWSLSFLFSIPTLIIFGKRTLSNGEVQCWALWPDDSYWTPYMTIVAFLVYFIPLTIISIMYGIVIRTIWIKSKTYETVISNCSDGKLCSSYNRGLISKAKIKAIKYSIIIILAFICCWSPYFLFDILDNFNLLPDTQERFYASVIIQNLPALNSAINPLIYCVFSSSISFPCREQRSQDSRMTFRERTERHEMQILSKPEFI
Giardia killer: kills Giardia lamblia; AID 540267; Giardia lamblia trophozoite viability; 340,000 compounds, 0.15% hits; activity change, % at 7.66 µM, hits read low; in the data active means activity change below about -80%; inconclusive means between about -30% and that limit;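 further: parasites exposed to compound for two days anaerobically before the ATP read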
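Media and compound were dispensed first, then trophozoites at 100 cells/well; plates sat 48 hrs at 37 deg C without oxygen before ATP luminescence reagent was added and read after 15-30 min at room temperature.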
RXFP1 antagonist: blocks the human relaxin receptor RXFP1. Q9HBX9. HEK293-RXFP1, relaxin-stimulated cAMP HTRF, 30 min; hits give low values. activity change, negative = inhibition, % at 57.5 µM. 350,000 compounds, 0.59% hits;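 active means activity change of -60% or lower, but not beyond a set lower limit; inconclusive means change between -60% and -40%, or beyond the set limit; inactive means change above -40%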
IL-2 act: activates IL-2 in a cell-based reporter assay | 360,000 compounds, 0.065% hits | activation, % (series mostly up to about 46 µM) | IL-2 activation reporter assay, cell-based qHTS; stimulated with anti-CD3/CD4/CD28 beads; in transgenic mouse T cells; in the data active means activation above about 50%; inconclusive means mostly about 30% to 49%
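EGFP and DsRed fluorescence is measured by plate cytometry in unstimulated transgenic mouse T cells exposed to compound for 60 minutes, then stimulated 18 hours at 37 degrees C with anti-CD3/anti-CD4 beads plus anti-CD28.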
RXFP1 agonist: RXFP1 (human) receptor agonism | 370,000 compounds, 0.3% hits | Potency, µM (titrated, usually from 57.5 µM), hits mostly activators | HEK293T-RXFP1 cAMP TR-FRET, 30 min; response scale: percent of porcine relaxin response, buffer zero | Q9HBX9; further: nearly all actives have a fitted effect of over 60% in size
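Agonist response is measured as cAMP accumulation in an RXFP1-transfected HEK293T line under PDE4 inhibition. Values are scaled between buffer-only and 29 nM porcine relaxin, and EC50s come from standard Hill equation fits.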
Of the large screens only hits and unclear results are named; the others gave an inactive call; ! = a repeat was not active. An excerpt weighted towards active compounds, which were near 1.9% of everything screened. Unless noted, the call rests on the fitted dose curve; in most records, active means well fitted curve in the direction sought with a large enough effect; inconclusive means small, poorly fitted or top-dose-only effect, or another doubt; inactive means no such curve, though single readings can be large; an effect the other way counts as inactive or inconclusive.

CC1(C)CC(=O)c2cc(C(=O)Nc3cccc4ccccc34)c(=O)[nH]c2C1	none (no result: NPSR antagonist, Giardia killer, RXFP1 antagonist, IL-2 act, RXFP1 agonist)
CN(C)S(=O)(=O)c1ccc(C(=O)NCCOc2ccccc2)cc1	none
Clc1cccc(-n2ncc3c(NC4CCCCC4)ncnc32)c1	RXFP1 antagonist -70 (no result: BRCA1 expr act, NPSR antagonist, Giardia killer, IL-2 act)
Cc1c(C(=O)O)oc2c(F)cccc12	none
O=C(NC1CC1)c1ccc2nc(-c3ccco3)c(-c3ccco3)nc2c1	none (no result: NPSR antagonist, RXFP1 antagonist, IL-2 act, RXFP1 agonist)
COc1ccc(OCc2csc(N)n2)cc1	BRCA1 expr act 10µM
COC(=O)c1ccc(NC(=O)c2cccc(OC)c2)cc1	BRCA1 expr act 2.5µM
CC1Cc2cc(S(=O)(=O)NCc3ccccc3Cl)ccc2N1C(=O)C1CCC1 (stereo not given)	none (no result: BRCA1 expr act, NPSR antagonist, Giardia killer, IL-2 act)
N/C(Cc1cccs1)=N\OC(=O)COc1ccc(Br)cc1Cl	BRCA1 expr act inconclusive
Nc1ncnc2c1ncn2[C@@H]1O[C@H](CO)[C@@H](O)[C@H]1O	none
CC(C)OC(=O)c1cc(NC(=S)Nc2ccc([N+](=O)[O-])cc2)cc(C(=O)OC(C)C)c1	NPSR antagonist inconclusive
Cc1cccc(OCC(O)Cn2c(=N)n(CCN3CCCCC3)c3ccccc32)c1 (stereo not given)	RXFP1 antagonist -63!
CC1CCc2sc(C(=O)NCc3ccccn3)cc2C1 (stereo not given)	BRCA1 expr act 11µM (no result: NPSR antagonist)
CCC(=O)c1cn(CC(=O)NCc2ccco2)c2ccccc12	BRCA1 expr act 11.2µM
COc1ccc(CCNC(=O)c2sc3cc(C)ccc3c2Cl)cc1	none
O=C(c1ccc(-c2ccc([N+](=O)[O-])cc2)o1)N1CCCC(C(F)(F)F)C1 (stereo not given)	none (no result: NPSR antagonist)
CCOC(=O)C1=C(SCC)c2cc3c(n2C1=O)CCCC3	NPSR antagonist 12.6µM
CC(=O)Nc1ccc(C(=O)COC(=O)c2c(C)noc2C)c(F)c1	none (no result: NPSR antagonist)
COc1ccc2nc(NC(=O)c3c(C)noc3C)sc2c1	BRCA1 expr act 2.82µM (no result: NPSR antagonist)
COC(=O)c1cn(CC(=O)NCc2ccco2)c2ccccc12	none
O=C(Cn1cnc2ccccc2c1=O)Nc1ccc2c(c1)OCCO2	BRCA1 expr act 3.2µM
Cc1cccc(C)c1OCc1nc2ccccc2[nH]1	none
CN1/C(=C/C=C(C#N)C#N)C(C)(C)c2ccccc21	IL-2 act 115
Cc1ccc2nc3sc(C(=O)NCc4ccco4)c(N)c3cc2c1	BRCA1 expr act inconclusive, IL-2 act 167.5
Cc1ccc(C)c(OCCC(=O)OCC(=O)N(C)c2c(N)n(Cc3ccccc3)c(=O)[nH]c2=O)c1	Giardia killer inconclusive, RXFP1 antagonist -63.5 (no result: NPSR antagonist)
COc1ccc(C2=NOC(CNC(N)=S)C2)cc1 (stereo not given)	BRCA1 expr act 3.2µM
Fc1ccc(Nc2nc(SCc3cccc(F)c3)nc3ccccc23)cc1	RXFP1 antagonist inconclusive (no result: BRCA1 expr act, NPSR antagonist, Giardia killer, IL-2 act)
O=C(Nc1ccccn1)c1ccc([N+](=O)[O-])o1	Giardia killer -93
CCSc1nnc(NC(=O)c2csc3c2CCC(C)C3)s1 (stereo not given)	none
S=C(Nc1ccccn1)c1ccccn1	BRCA1 expr act 7.1µM, NPSR antagonist 2µM
CN1\C(=C/C=C/C=C/C=[N+](C)C)C(C)(C)c2ccccc21	NPSR antagonist 10µM
CN(C)c1ccc(/C=C/c2nccc3ccccc23)cc1	none (no result: NPSR antagonist, Giardia killer, RXFP1 antagonist, IL-2 act, RXFP1 agonist)
O=C(NCc1cccnc1)/C(=C/c1ccc(-c2ccc(Cl)cc2)o1)S(=O)(=O)c1ccccc1	NPSR antagonist 10µM
CCCn1cnc2cc(NCc3ccccn3)ccc21	BRCA1 expr act 4µM (no result: RXFP1 antagonist)
COc1ccccc1/C=C/c1nc2ccccc2s1	none (no result: NPSR antagonist, Giardia killer, RXFP1 antagonist, IL-2 act, RXFP1 agonist)
NCc1cn(Cc2ccccc2)nc1-c1ccccc1	none (no result: NPSR antagonist, RXFP1 antagonist, IL-2 act, RXFP1 agonist)
CN(C)CCC1(C2=CCCC2)CC/C(=C/c2ccc(Cl)cc2)C1=O (stereo not given)	RXFP1 antagonist -73 (no result: NPSR antagonist, RXFP1 agonist)
COc1cc(CNC2CCCC2)c(Br)cc1OC1CCCC1	none
CCC(=O)Nc1ccc(NC(=O)c2cccc(OC)c2)nc1	BRCA1 expr act 11µM
CC(=O)Nc1ccc(NC(=O)c2ccc(COc3ccccc3)cc2)cc1	Giardia killer inconclusive (no result: NPSR antagonist)
CCCCOC(=O)c1ccc(N=Nc2c(C)c(C#N)c(O)[nH]c2=O)cc1	IL-2 act 106.6
Clc1ccc2c(Cl)cc[n+](CCC3CCCCC3)c2c1	none (no result: NPSR antagonist, Giardia killer, RXFP1 antagonist, IL-2 act, RXFP1 agonist)
CCN(CC)c1nc(NC2CCN(C)CC2)c2cc(OC)c(OC)cc2n1	none (no result: NPSR antagonist, Giardia killer, RXFP1 antagonist, IL-2 act, RXFP1 agonist)
Cc1ccnc(NC(=O)c2sc3ccccc3c2Cl)c1	Giardia killer -80.2
CC1CCc2sc(C(=O)NCc3ccc(F)cc3)cc2C1 (stereo not given)	none
CN(C(=O)c1cncc(Br)c1)c1c(N)n(Cc2ccccc2)c(=O)[nH]c1=O	RXFP1 antagonist -69.5 (no result: NPSR antagonist)
Cc1ccc(NC(=O)CN(C)CC(=O)Nc2ccc(F)c(Cl)c2)cc1	none
Cc1ccc2[nH]c(C)c(/C=C/c3cc[n+](C)cc3)c2c1	Giardia killer inconclusive, IL-2 act 159 (no result: NPSR antagonist)
CN1/C(=C\C=O)C(C)(C)c2ccccc21	none
Cc1c(/C=N\NC(=O)C2(C)CC2(Cl)Cl)cnn1C (stereo not given)	none (no result: RXFP1 antagonist)
COc1ccc(/C(C)=N/NC(=S)NCCc2ccccc2)c(O)c1	RXFP1 antagonist -62 (no result: NPSR antagonist)
CCN(CC)c1ccc(-c2nnc(SCC(=O)NCc3ccco3)n2C)cc1	none (no result: NPSR antagonist, Giardia killer, RXFP1 antagonist, IL-2 act, RXFP1 agonist)
